Measured values taken from PubChem BioAssay (NCI).
About 83,000 compounds went through this panel and 20% of them were active in at least one assay; those are over-represented in the sample as a whole.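 Cell lines were cultured in 96-well plates, exposed to a single compound concentration, and assessed for percent growth 48 hours later.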 Unmarked numbers belong to inactive results. Activity calls are given as the source filed them. Rule for the calls: active = growth percent below 10; inactive = the rest.

Assays:
Assay in all cases: NCI-60 one-dose screen, 48 h (100 = growth as untreated, 0 = no growth, -100 = all killed)
Settings in all cases: 10 µM unless noted
[1] = system: SR leukemia
[2] = system: RPMI-8226 leukemia
[3] = system: OVCAR-8 ovarian
[4] = system: OVCAR-5 ovarian
[5] = system: OVCAR-4 ovarian
[6] = system: SK-OV-3 ovarian
[7] = system: IGROV1 ovarian
[8] = system: OVCAR-3 ovarian
[9] = system: HS 578T breast
[10] = system: NCI/ADR-RES ovarian

SMILES: CCN(CC)c1ccc(/C=C2\Oc3ccc(O)c(I)c3C2=O)cc1
- growth [1]: 2.38% (active)
- growth [2]: 32.3%
- growth [3]: 61.7%
- growth [4]: 95.1%
- growth [5]: 81.5%
- growth [6]: 79.5%
- growth [7]: 40.4%
- growth [8]: 19.1%
- growth [9]: 75.4%
- growth [10]: 37.9%

SMILES: CCOC(=O)CN1/C(=N/c2sc3c(c2C(=O)OCC)CCN(C(=O)OCC)C3)SC(=O)/C1=C\C(=O)OC
- growth [1]: 29.8%
- growth [2]: -28.8% (active)
- growth [3]: 75.2%
- growth [4]: 89.9%
- growth [5]: 86.8%
- growth [6]: 111%
- growth [7]: 92.1%
- growth [8]: 92.1%
- growth [9]: 82.7%
- growth [10]: 87%

SMILES: C=C(C)[C@@H]1CC[C@]2(C(=O)O)CC[C@]3(C)[C@H](CC[C@@H]4[C@@]5(C)C[C@@H](CC#Cc6ccc(C(F)(F)F)cc6)[C@H](O)C(C)(C)[C@@H]5CC[C@]43C)[C@@H]12
- growth [1]: 15.6%
- growth [2]: 9.12% (active)
- growth [3]: 3.74% (active)
- growth [4]: 52%
- growth [5]: 1.55% (active)
- growth [6]: 36.2%
- growth [7]: 19.5%
- growth [8]: -3.44% (active)
- growth [9]: 24.1%
- growth [10]: 76.1%

SMILES: Cc1nn(-c2ccc(Cl)cc2)c2ncnc(N/N=C/c3cccc([N+](=O)[O-])c3)c12
- growth [1]: 51.3%
- growth [2]: 66.3%
- growth [3]: 99.7%
- growth [4]: 106%
- growth [5]: 94.5%
- growth [6]: 104%
- growth [7]: 94.7%
- growth [8]: 8.17% (active)
- growth [9]: 99.3%
- growth [10]: 105%

SMILES: COc1ccc2[nH]c(=O)c(/C=N/Nc3nc(-c4ccccc4)cs3)c(O)c2c1
- growth [1]: 56.2%
- growth [2]: 70.6%
- growth [3]: 55.1%
- growth [4]: 85.6%
- growth [5]: 47.9%
- growth [6]: 76.8%
- growth [7]: 70.3%
- growth [8]: 24.2%
- growth [9]: 112%
- growth [10]: 37.7%

SMILES: COc1ccc(C2C(C#N)=C(N)Oc3c2ccc2ccccc32)cc1 (stereo not given)
- growth [1]: 37.4%
- growth [2]: 44.3%
- growth [3]: 56.5%
- growth [4]: 73.3%
- growth [5]: 62.3%
- growth [6]: 57.8%
- growth [7]: 41%
- growth [8]: 15.4%
- growth [9]: 47.1%
- growth [10]: 5.02% (active)

SMILES: FC(F)(F)c1cccc(-c2cn3c(ccc4ccccc43)n2)c1
- growth [1]: 95.1%
- growth [2]: 94.4%
- growth [3]: 94.8%
- growth [4]: 102%
- growth [5]: 97.7%
- growth [6]: 85.7%
- growth [7]: 81.5%
- growth [8]: 97.2%
- growth [9]: 104%
- growth [10]: 92.6%

SMILES: C=C1C(=O)O[C@H]2[C@H]1CC/C(Cn1cc(-c3cccc(Cl)c3)nn1)=C\CC[C@@]1(C)O[C@@H]21
- growth [1]: -3.12% (active)
- growth [2]: -34% (active)
- growth [3]: -43.7% (active)
- growth [4]: -36.7% (active)
- growth [5]: -71.3% (active)
- growth [6]: 80.8%
- growth [7]: -50.4% (active)
- growth [8]: -92.8% (active)
- growth [9]: -0.629% (active)
- growth [10]: 10.7%

SMILES: CCCCCCCCCCCCNC(=O)[C@H]1CSC(c2ccsc2)N1 (stereo not given in full)
- growth [1]: -44% (active)
- growth [2]: 34.3%
- growth [3]: -49.4% (active)
- growth [4]: -83.2% (active)
- growth [5]: -84.6% (active)
- growth [6]: -93.8% (active)
- growth [7]: -66.7% (active)
- growth [8]: -86.8% (active)
- growth [9]: -56.5% (active)
- growth [10]: -61.5% (active)

SMILES: COc1ccc(C(=O)N2NC(=O)/C(=C/c3ccc(Br)cc3)N=C2c2ccccc2)cc1
- growth [1]: 57.2%
- growth [2]: 71.7%
- growth [3]: 78.4%
- growth [4]: 91.4%
- growth [5]: 92.7%
- growth [6]: 85.3%
- growth [7]: 92.5%
- growth [8]: 119%
- growth [9]: 94.9%
- growth [10]: 83.4%

SMILES: CN1CCN(Cc2ccc(NC(=O)c3cncc(C#Cc4cnc(N)c5cnccc45)c3)cc2C(F)(F)F)CC1
- growth [1]: 11%
- growth [2]: -16.7% (active)
- growth [3]: 23.8%
- growth [4]: 2.45% (active)
- growth [5]: 11.9%
- growth [6]: -26.8% (active)
- growth [7]: -8.29% (active)
- growth [8]: 35.7%
- growth [9]: -18% (active)
- growth [10]: 65.9%

SMILES: COc1cccc(CC(C)=C(c2ccc(OCCN3CCCCC3)cc2)c2ccc(OCCN3CCCCC3)cc2)c1
- growth [1]: -41.2% (active)
- growth [2]: -45.8% (active)
- growth [3]: -50.3% (active)
- growth [4]: 24%
- growth [5]: -49% (active)
- growth [6]: 76.9%
- growth [7]: -10.5% (active)
- growth [8]: -40.7% (active)
- growth [9]: -50% (active)
- growth [10]: -13.3% (active)

SMILES: COc1ccc(C2CC(c3ccc(OC)cc3OC)=NN2c2ccc(S(N)(=O)=O)cc2)cc1 (stereo not given)
- growth [1]: 70.2%
- growth [2]: 2.07% (active)
- growth [3]: 77%
- growth [4]: 99.4%
- growth [5]: 80.2%
- growth [6]: 105%
- growth [7]: 82.5%
- growth [8]: 119%
- growth [9]: 103%
- growth [10]: 89.4%

SMILES: O=C(Nc1ccncc1)C(=O)c1cn(S(=O)(=O)c2ccc(Cl)cc2)c2ccccc12
- growth [1]: 28.3%
- growth [2]: 31.4%
- growth [3]: 42.5%
- growth [4]: 64.7%
- growth [5]: 49%
- growth [6]: 91.7%
- growth [7]: 39.7%
- growth [8]: -22.3% (active)
- growth [9]: 13.5%
- growth [10]: -4.89% (active)

SMILES: N[C@@H]1CCN(C(=O)c2cc3cc(Cl)c(F)c(F)c3[nH]2)C1
- growth [1]: 88.3%
- growth [2]: 96%
- growth [3]: 96.3%
- growth [4]: 90.3%
- growth [5]: 96.5%
- growth [6]: 89.3%
- growth [7]: 80.7%
- growth [8]: 97.6%
- growth [9]: 87.5%
- growth [10]: 103%

SMILES: COc1cc(NC(N)=NCCC(C)(C)c2ccc(C(F)(F)F)cc2)ncc1C#N
- growth [1]: -49% (active)
- growth [2]: -48.7% (active)
- growth [3]: 24.4%
- growth [4]: 47.2%
- growth [5]: 18.9%
- growth [6]: 56.8%
- growth [7]: 24.1%
- growth [8]: 24%
- growth [9]: 63%
- growth [10]: 24.3%

SMILES: c1ccc(-c2cn(-c3ccccc3)c(-c3ccccc3)n2)cc1
- growth [1]: -29.7% (active)
- growth [2]: -58.9% (active)
- growth [3]: 21.1%
- growth [4]: 83.4%
- growth [5]: 88.7%
- growth [6]: 97.1%
- growth [7]: 4.72% (active)
- growth [8]: 13.4%
- growth [9]: 87.1%
- growth [10]: 92.4%

SMILES: COc1ccc(C2NN=C3c4ccccc4CCC32)cc1 (stereo not given)
- growth [1]: 3.17% (active)
- growth [2]: 21.7%
- growth [3]: 80.4%
- growth [4]: 90.5%
- growth [5]: 71.4%
- growth [6]: 77%
- growth [7]: 16.8%
- growth [8]: 37.6%
- growth [9]: 62.3%
- growth [10]: 29.9%

SMILES: C=C1C(=O)O[C@H]2[C@H]1CC/C(Cn1cc(CNC(=O)/C=C/c3c[nH]c4ccccc34)nn1)=C\CC[C@@]1(C)O[C@@H]21
- growth [1]: 56.6%
- growth [2]: 13%
- growth [3]: 98.9%
- growth [4]: 114%
- growth [5]: 100%
- growth [6]: 103%
- growth [7]: 86.2%
- growth [8]: 30.5%
- growth [9]: 95.4%
- growth [10]: 108%

SMILES: Cc1ccc2nc(Cl)cc(=O)n2c1
- growth [1]: 97.8%
- growth [2]: 96.1%
- growth [3]: 117%
- growth [4]: 94%
- growth [5]: 117%
- growth [6]: 102%
- growth [7]: 123%
- growth [8]: 135%
- growth [9]: 93.7%
- growth [10]: 117%

SMILES: COc1cccc(-c2nc3sccn3c2-c2ccnc(NCCCNS(=O)(=O)c3ccc(C(F)(F)F)cc3)c2)c1
- growth [1]: 51.2%
- growth [2]: 33%
- growth [3]: 45.1%
- growth [4]: 95.7%
- growth [5]: 38.3%
- growth [6]: 72.6%
- growth [7]: 60.5%
- growth [8]: 61.7%
- growth [9]: 63.1%
- growth [10]: 35.5%

SMILES: Nc1ccc(C(=O)CSc2nc3ccccc3[nH]2)cc1
- growth [1]: 110%
- growth [2]: 103%
- growth [3]: 105%
- growth [4]: 102%
- growth [5]: 110%
- growth [6]: 105%
- growth [7]: 112%
- growth [8]: 107%
- growth [9]: 109%
- growth [10]: 99.3%

SMILES: CCOC(=O)c1cc(C(=O)c2cc(OC)c(OC)c(OC)c2)n2c1ccc1ccccc12
- growth [1]: 10.8%
- growth [2]: 11.2%
- growth [3]: 32.7%
- growth [4]: 46.5%
- growth [5]: 40.8%
- growth [6]: 34.7%
- growth [7]: 31.4%
- growth [8]: -17.3% (active)
- growth [9]: 11.6%
- growth [10]: 18%

SMILES: CCC1=CCC[C@@]2(C)CCC[C@@]3(C)CCCC(C)(C)[C@]1([O-])[O+]32
- growth [1]: 112%
- growth [2]: 97.9%
- growth [3]: 104%
- growth [4]: 104%
- growth [5]: 85.1%
- growth [6]: 107%
- growth [7]: 105%
- growth [8]: 111%
- growth [9]: 92.8%
- growth [10]: 106%

SMILES: COc1ccc(NC(=O)CSc2nc(-c3ccc(OC)c(OC)c3)cc(-c3cc(OC)c(OC)c(OC)c3)n2)cc1
- growth [1]: 104%
- growth [2]: 78.2%
- growth [3]: 94.2%
- growth [4]: 99.1%
- growth [5]: 106%
- growth [6]: 109%
- growth [7]: 122%
- growth [8]: 114%
- growth [9]: 90.8%
- growth [10]: 98.7%

SMILES: Nc1nc(Nc2cc(Cl)cc(Cl)c2)nn1S(=O)(=O)c1ccc2ccccc2c1
- growth [1]: 46.3%
- growth [2]: 66.5%
- growth [3]: 40.6%
- growth [4]: 68.3%
- growth [5]: 72.5%
- growth [6]: 59.5%
- growth [7]: 20.3%
- growth [8]: 60.1%
- growth [9]: 40.5%
- growth [10]: 37.1%

SMILES: O=C1c2c(c3c4ccccc4n(CCCCCCBr)c3c3[nH]c4ccccc4c23)C(=O)N1O
- growth [1]: 6.48% (active)
- growth [2]: 1.01% (active)
- growth [3]: 0.342% (active)
- growth [4]: 19.8%
- growth [5]: 7.84% (active)
- growth [6]: 3.04% (active)
- growth [7]: -5.71% (active)
- growth [8]: 15%
- growth [9]: 50.3%
- growth [10]: 9.64% (active)
